# Laboratory results published in PubChem BioAssay (NCI).
# Compounds without any hit were thinned out: in the full panel of roughly 83,000, 20% have a hit.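 Plates (96-well) were seeded with cells, treated with compound at one concentration, and incubated for 48 hours before percent growth was determined.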 The source made the active and inactive calls. Rule for the calls: active = growth percent below 10; inactive = the rest.
# Test system: HL-60(TB) leukemia
# Assay: NCI-60 one-dose screen, 48 h (100 = growth as untreated, 0 = no growth, -100 = all killed)
# Settings: 10 µM unless noted
row,Structure (SMILES),growth
1,CCCN(CCC)CCC(O)c1cc2c(c3ccccc13)CCCC2 (stereo not given),113% (inactive)
2,C=C1C(=O)O[C@H]2[C@H]1CC/C(COC(=O)CCSSCCC(=O)OC/C1=C/CC[C@@]3(C)O[C@H]3[C@H]3OC(=O)C(=C)[C@@H]3CC1)=C\CC[C@@]1(C)O[C@@H]21,-47.9% (active)
3,C/C=C(\C)C(=O)N[C@H]1CC[C@]2(C)C3CC[C@@]4(C)C(CC[C@@H]4C(C)N(C)C)C3CCC2[C@H]1OC(C)=O (stereo not given in full),18.2% (inactive)
4,NC1=NC(c2cccc(Br)c2)c2sc3ccc(Cl)cc3c2N1 (stereo not given),102% (inactive)
5,CCN(CC)c1ccc(N=C2C=CC(=O)C=C2NC(C)=O)cc1,55.3% (inactive)
6,CS(=O)(=O)c1ccc(/C=C\C(=O)O)cc1,122% (inactive)
7,CCOP(=O)(CCN1CCN(CCCCCOc2cc3c(cc2OC)C(=O)N2CCC[C@H]2C=N3)CC1)OCC,10.9% (inactive)
8,O=c1[nH][nH]c(=O)c2cc([N+](=O)[O-])ccc12,96.2% (inactive)
9,COc1cccc(C(=O)NCCNc2cc(-c3cn(-c4ccccc4)nc3-c3cccc(OC)c3)ccn2)c1,41.5% (inactive)
10,CC(=O)Nc1ccc2c(c1)Cc1c(F)cccc1-2,97.7% (inactive)
11,Clc1ccc2c(c1)C(Br)c1cc(Cl)cc(Cl)c1-2 (stereo not given),81.3% (inactive)
12,CN(C)c1ccc(O)c2c1CC1CC3C(N(C)C)C(=O)C(C(N)=O)=C(O)C3(O)C(=O)C1=C2O (stereo not given),51.3% (inactive)
13,O=c1ccccc(-c2ccc(-c3ccco3)cc2)c1O,-30.3% (active)
14,COc1cc(C(=O)c2c(-c3ccccc3)oc3ccccc23)cc(OC)c1O,5.07% (active)
15,Cc1scc2c1N(C(=O)CN1CCN(C)CC1)c1ccccc1NC2=O,121% (inactive)
16,COc1ccc(-c2cn[nH]c2-c2cc(OC)c3c(c2)OCCO3)cc1,-33.2% (active)
17,CCN1CCN(CCNc2nccc(-c3c(-c4ccc(F)c(OC)c4)nc4sccn34)n2)S1(=O)=O,89.1% (inactive)
18,O=C(O)c1ccccc1Cc1ccc2c(c1)CCCC2,130% (inactive)
19,O=C(CCl)Nc1ccc(Cc2ccc(NC(=O)CCl)cc2)cc1,-18.3% (active)
20,COc1ccc(C(=O)Cn2c(C(=O)c3ccccc3)nc3ccccc32)cc1,-27.5% (active)

row,Structure (SMILES),growth
1,CC(=O)OCCOc1cc(Cl)c(Cl)cc1Cl,77.3% (inactive)
2,O=c1c2c3c(sc2nc(N/N=C/c2cn(-c4ccccc4)nc2-c2ccc(Cl)cc2)n1Cc1ccccc1)CCCC3,-32.4% (active)
3,CC/C(=C(/c1ccc(OCCN(C)C)cc1)c1ccc(OC(=O)CCCCC(=O)c2c(C)[nH]c(/C=C3\N=C(c4ccc[nH]4)C=C3OC)c2C)cc1)c1ccccc1,82.2% (inactive)
4,C=C[C@@H]1C[C@@H]2Cc3c(C)cc(C)cc3N1O2,0.0364% (active)
5,CCOc1ccccc1NC(=O)CCC(=O)OC,78.7% (inactive)
6,FC(F)(F)c1ccc(-c2nc(-c3nc4cc(Cl)c(Cl)cc4[nH]3)c3ccccn23)cc1,104% (inactive)
7,C=C1SC(=Nc2ccccc2Cl)N(C(=O)c2sc3ccccc3c2Cl)C1(C)C,1.29% (active)
8,O=C(Nc1cccc(-n2ccc3c(NC(=O)c4ccccc4)nccc32)c1)Nc1cc(C(F)(F)F)cc(C(F)(F)F)c1,-17.6% (active)
9,NNc1cccc([N+](=O)[O-])c1,6.4% (active)
10,O=C1c2ccccc2NC(n2sc3ccccc3c2=O)N1c1ccccc1 (stereo not given),87.9% (inactive)
11,CCC/C(=N\NC(N)=O)C(OC)OC,86.5% (inactive)
12,CCCCN(CCCC)c1ccc(C(=N)c2ccc(N(C)C)cc2)cc1,-55.1% (active)
13,COc1cc(-c2n/c(=C\c3c(O)[nH]c4ccc(Cl)cc34)cc3c2=Nc2ccccc2-3)cc(OC)c1OC,48.3% (inactive)
14,CCN(CC)c1ccc(/C=C/c2cc(C)c3ccccc3n2)cc1,59.1% (inactive)
15,CCN(CC)CCOc1nc2c3ccc(Cl)cc3nn2c2ccccc12,19.5% (inactive)
16,CCOC(=O)Nc1nn[nH]n1,47.7% (inactive)
17,COc1ccc(/C=C2\CN(Cc3cn(CCCNc4ccnc5cc(Cl)ccc45)nn3)C/C(=C\c3ccc(OC)cc3)C2=O)cc1,53.1% (inactive)
18,Brc1ccsc1Br,102% (inactive)
19,COc1cnc2c(c1)C(=O)c1c-2n(CCCN2CCC(O)CC2)c(=O)c2cc(F)ccc12,-8.3% (active)
20,CC(C)(C)c1cc(/C=N/NC(=O)c2ccccc2NC(=O)c2cccs2)c(O)c(C(C)(C)C)c1,14.1% (inactive)
